# Assay results reported in PubChem BioAssay AID652010 (The Scripps Research Institute Molecular Screening Center, 2013).
# In all, about 370,000 compounds went through this assay and about 4,100 (1.1%) were called active. This excerpt belongs to a sample that is enriched for actives. Unmarked numbers belong to inactive results.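 How the source made its calls: active means inhibition above the mean over all tested compounds plus 3 SD (cut at about 3.6% in these data); inactive means the rest.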
# Experiment: relief of DAX-1 repression of SF-1 activity – cell-based, luminescence, SF-1 (NR5A1), full-length DAX-1, primary screen (AID 652010);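 further: 0% = DAX-1 cells with DMSO and 100% = cells lacking DAX-1 with DMSO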
# Settings: HEK293T StAR-luciferase reporter, SF-1/DAX-1 repression relief; at 6.8 µM; stronger effect = higher value
row,Compound,inhibition
1,CCCC[C@H]1C2CC(OC(=O)NCc3ccccc3)C(C2)[C@H]2CCCCN21 (stereo partly specified),-0.27%
2,COc1ccc(Cn2cc(COC(=O)N(C)Cc3ccccc3)nn2)cc1,-0.67%
3,COc1ccc(CCNC(=O)CSc2nc3c([nH]2)c(=O)n(C)c(=O)n3C)cc1,0.31%
4,CCOC(=O)c1nc(-c2ccc3c(c2)OCO3)[nH]c1C,2.3%
5,Cc1ccc(CSc2nnc(SCC(=O)NN=Cc3cc(Br)ccc3F)s2)cc1,-0.52%
6,CCOc1ccc(N(CC(=O)Nc2c(C)n(C)n(-c3ccccc3)c2=O)S(=O)(=O)c2ccc(Cl)s2)cc1,-1.26%
7,COc1ccc(Nc2ccc3ccccc3c2)cc1,3.94% (active)
8,CC(C)c1ccc(/C=C2\NC(=O)NC2=O)cc1,0.05%
9,Cc1ccc(N/N=C2\COC(C)(C)CC2=O)cc1,-0.09%
10,O=C(c1ccncc1)N1CC[C@H]2[C@H](CCCN2Cc2ccc(F)cc2)C1,-0.35%
11,CCOC(=O)[C@]12CCCC3=C1N(CCC3)C(=O)[C@@H](CC(=O)N1CCSCC1)C2,0.52%
12,Cc1cccc(NC(=O)/C=C/c2ccc3c(c2)OCO3)n1,5.26% (active)
13,Clc1ccc(-c2cc(C3CCNCC3)[nH]n2)c(Cl)c1,-0.17%
14,NN=C(NN=Cc1ccccc1)c1ccccc1,0.41%
15,CCOC(=O)c1cccnc1NC(=O)c1ccncc1,0.42%
16,CCOC(=O)[C@]12CCCC=C1N(Cc1ccc(OC)cc1)C(=O)[C@@H]2CC(=O)N1CCOCC1,0.04%
17,Cc1ccccc1CS(=O)(=O)Cc1ccc(C(=O)Nc2ccc(Cl)cc2)o1,-3.88%
18,O=C(NCCc1ccccc1)c1c[nH]c2ccc(F)cc2c1=O,-0.4%
19,CCC(=O)NC(=Nc1nc2ccccc2s1)NC(=O)CC,3.92% (active)
20,O=C(Nc1ncccc1O)c1ccc(C(=O)c2ccccc2)cc1,69.9% (active)
21,CC(C)CNS(=O)(=O)CC1NCCc2ccccc21 (stereo unspecified),-0.78%
22,Cn1c(=O)c([N+](=O)[O-])c(Oc2ccccc2)c2ccccc21,-1.48%
23,Cc1sc2ncnc(N3CCC(C(=O)NNC(=O)c4ccc(F)cc4)CC3)c2c1C,-3.62%

row,Compound,inhibition
1,COc1ccc(N2CC(C(=O)NCCN3C(=O)S/C(=C\c4cccnc4)C3=O)CC2=O)c(OC)c1 (stereo unspecified),4.36% (active)
2,COc1ccc(C2=CN(Cc3ccccc3)C(c3ccc(OC)cc3)CC2=O)cc1 (stereo unspecified),-1.09%
3,CCN(CCCNC(=O)c1ccc2c(c1)NC(=O)CN2C)c1cccc(C)c1,-0.89%
4,Cc1cc(C)cc(NC(=O)NC2CCCCCCC2)c1,3.33%
5,CS(=O)(=O)N(CC(=O)Nc1ccc(F)cc1)C1CCCCC1,-0.02%
6,COc1cc(C2c3cc4c(cc3C(O)C3COC(=O)C23)OCO4)cc(OC)c1OC (stereo unspecified),7.49% (active)
7,O=C(CCCCCN1C(=O)C2C3C=CC(C3)C2C1=O)Nc1ccccc1 (stereo unspecified),1.39%
8,Cc1ccccc1C(=O)N[C@H](C(=O)N1CCC[C@H]1C(=O)NCc1ccccc1)C(C)C,0.49%
9,Cc1cc(Br)cn2c(Cc3ccccc3C(F)(F)F)c(-c3ccc(C#N)cc3)nc12,-0.14%
10,COC(=O)c1sc(NC(=O)c2ccc(OC)cc2OC)nc1C,4.67% (active)
11,CC1CC(C)CN(CCCNC(=O)c2csc3c2CCCCC3)C1 (stereo unspecified),0.43%
12,CCOC(=O)c1c(S(=O)(=O)Nc2ccc(CN3CCC(C)CC3)cc2)c(C)n(C)c1C,5.11% (active)
13,CC(=NCC1CCCO1)c1c(O)[nH]c(=O)[nH]c1=O (stereo unspecified),1.34%
14,CSCCC(NC(=O)c1ccco1)C(=O)OCC(=O)Nc1ncc(Cl)c(C)c1Cl (stereo unspecified),-0.11%
15,O=C(CCS(=O)(=O)c1ccccc1)Nc1ccc(Cl)c(Cl)c1,-0.2%
16,O=S(=O)(c1cccs1)N1CCCc2nc(-c3ccc(Br)cc3)ccc21,0.56%
17,COc1ccc(/C=C/C(=O)OCC(=O)N2CCN(S(=O)(=O)c3ccc(C)cc3C)CC2)cc1OC,-1.45%
18,CC(=O)Nc1ccc(OC[C@@H](O)CN2CCC(C(O)(c3ccccc3)c3ccccc3)CC2)cc1,0.02%
19,CCOC(=O)CNC(=O)CSc1ncccc1-c1nc2ccccc2[nH]1,0.2%
20,Cc1cc(OCc2cc(C(=O)NCc3cc(C(C)C)no3)no2)cc(C)c1Cl,7.8% (active)
21,COC(=O)C1=C(C)N(Cc2cccc(C(F)(F)F)c2)C(=NCc2ccccc2)NC1c1ccccc1C(F)(F)F (stereo unspecified),-0.23%
22,Clc1ccccc1-c1cc(COc2ccc3ccccc3c2)no1,0.4%
23,Cc1ccc(S(=O)(=O)NCCC(=O)Nc2cccc(S(N)(=O)=O)c2)cc1C,0.14%
